Activity calls are given as the source filed them.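 Rule for the calls: active = blocks over 70% of labeled estradiol binding at 10 µM, or over a set limit at 100 nM; inactive = the rest.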
Target: Estrogen receptor beta (Homo sapiens) (UniProt Q92731)
Test: displacement of fluorescent estrogen from ERbeta – cell-based, Cos7 ERbeta-GFP, flow cytometry, primary screen (AID 1210);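 note: 0% = DMSO vehicle wells and 100% = complete loss of labeled estradiol signal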
Details: fluorescent estrogen binding, stronger effect = higher value
[1] = ligand binding inhibition, at 0.1 µM

Estrogen receptor beta (Homo sapiens), sequence (Q92731 whole entry, looked up): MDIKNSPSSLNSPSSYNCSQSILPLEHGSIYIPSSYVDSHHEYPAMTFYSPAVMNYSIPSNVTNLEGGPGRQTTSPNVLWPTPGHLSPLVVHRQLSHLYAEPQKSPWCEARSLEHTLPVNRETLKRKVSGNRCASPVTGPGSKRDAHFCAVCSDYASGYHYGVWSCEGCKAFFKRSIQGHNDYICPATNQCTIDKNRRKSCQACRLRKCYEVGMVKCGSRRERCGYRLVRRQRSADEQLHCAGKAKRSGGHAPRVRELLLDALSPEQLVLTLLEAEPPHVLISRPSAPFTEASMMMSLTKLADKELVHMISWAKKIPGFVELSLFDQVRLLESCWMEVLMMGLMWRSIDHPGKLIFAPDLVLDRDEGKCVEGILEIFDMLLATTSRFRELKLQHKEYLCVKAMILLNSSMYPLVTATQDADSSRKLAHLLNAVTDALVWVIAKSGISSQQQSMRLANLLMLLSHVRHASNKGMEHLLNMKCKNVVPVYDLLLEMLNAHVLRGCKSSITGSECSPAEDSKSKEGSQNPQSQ

Compound | inhibition (at 10 µM) | inhibition [1] [%]
CCCc1cc(-n2ccnc2)n2c(nc3ccccc32)c1C#N | 32% (active) | 75
COc1ccc(NC2=CC(c3cccc(OC)c3)N(c3ccc(OC)cc3)C2=O)cc1 (configuration not stated) | 33% (inactive) | 25
O=C(Cc1cccs1)Nc1ccc(S(=O)(=O)N2CCCCC2)cc1 | 37% (inactive) | 38
O=C(CSc1nnc(Nc2ccccc2F)s1)NCc1ccco1 | 4% (inactive) | 48
COc1ccc(NC(=O)c2ccco2)cc1N | 69% (inactive) | 17
CN1C(=O)CC(C(=O)O)SC1=Nc1cc(Cl)c(O)c(Cl)c1 (configuration not stated) | 48% (inactive) | 14
Cc1cccn2c(=O)c3cc(C(=O)O)n(C)c3nc12 | 60% (inactive) | 11
CCOc1ccc(CC2S/C(=N/c3ccccn3)NC2=O)cc1 (configuration not stated) | 16% (inactive) | 15
Cc1ccccc1Nc1nnc(SCC(=O)NC(=O)NCc2ccco2)s1 | 0% (active) | 67
CSc1nc2c(c(=O)[nH]1)C(c1cccs1)C1=C(CCCC1=O)N2 (configuration not stated) | 71% (active) | 33
CCn1c(SCC(=O)Nc2ccc3c(c2)oc2ccccc23)nnc1-c1ccc(N)cc1 | 56% (inactive) | 18
O=c1c(OC2OC(CO)C(O)C(O)C2O)c(-c2ccc(O)c(O)c2)oc2cc(O)cc(O)c12 (configuration not stated) | 36% (inactive) | 46
C/C(N)=C(/C#N)C(=O)CSc1nnc(Cc2ccccc2F)n1N | 22% (inactive) | 7
O=C(Nc1ccc2oc(-c3ccc4ccccc4c3)nc2c1)c1cccs1 | 42% (inactive) | 36
Cc1ccc(C)n1-c1sccc1C(=O)O | 18% (inactive) | 26
Nc1ccc(-n2cnc3cc([N+](=O)[O-])ccc32)cc1 | 34% (inactive) | 12
O=C(CSc1nc2scc(-c3ccco3)c2c(=O)n1-c1ccccc1)NCC1CCCO1 (configuration not stated) | 55% (inactive) | 50
Cc1ccc(Nc2nnc(SCC(=O)NCc3ccco3)s2)cc1 | 18% (inactive) | 18

Compound | inhibition (at 10 µM) | inhibition [1] [%]
CC(O)C1CCC2C3CC[C@H]4CC(O)CCC4(C)C3CC3(OCCO3)C12C (some centres not stated) | 18% (inactive) | 13
N#Cc1ccc(-c2cccnc2)nc1SCC(=O)Nc1sc2c(c1C#N)CCC2 | 0% (inactive) | 10
COc1ccccc1/C=c1\sc2nc(-c3ccco3)nn2c1=O | 60% (inactive) | 21
COc1ccc(OC)c(N2C(=O)[C@@H]3C(c4ccccc4Cl)=NO[C@@H]3C2=O)c1 | 52% (inactive) | 30
Oc1ccc(N=Cc2ccc(O)c(O)c2)cc1 | 34% (inactive) | 20
COc1ccc(-c2ccc(=O)[nH]n2)cc1 | 0% (inactive) | 16
Cc1ccc(-c2n[nH]c(=S)n2/N=C/C=C\c2ccccc2[N+](=O)[O-])cc1 | 74% (active) | 4
O=C(Nc1ccc(O)cc1C(=O)O)c1ccc2c(c1)C(=O)N(Cc1ccco1)C2=O | 52% (active) | 72
CN1CCC(=NNC(=O)c2cn(-c3ccccc3)nc2-c2ccccc2)CC1 | 32% (inactive) | 6
COc1cc(C=C(c2nc3ccccc3s2)c2nc3ccccc3s2)ccc1O | 31% (inactive) | 57
Cc1ccccc1-n1nc(-c2ccc(N)cc2)cc1N | 25% (inactive) | 21
Clc1ccc2nc(-c3ccccn3)c(Nc3ccc4c(c3)OCO4)n2c1 | 60% (inactive) | 2
COC(=O)c1ccccc1NC(=O)c1noc2c1CCC2 | 38% (inactive) | 26
COc1ccc(-c2cn3c(C)c(C(=O)Nc4ccncc4)sc3n2)cc1 | 60% (inactive) | 19
Cc1cc(C)c(S(=O)(=O)/N=C2\C=CC(=O)C(Cl)=C2)c(C)c1 | 0% (inactive) | 16
COc1ccc(-c2nnc(-c3cc4c(ccc5ccccc54)oc3=O)o2)cc1 | 33% (inactive) | 6
O=C(c1cccs1)N1N=C(c2ccc(O)cc2)CC1c1ccccc1 (configuration not stated) | 68% (inactive) | 23
O=c1cc(-c2ccccc2Cl)oc2c(Br)ccc(O)c12 | 33% (inactive) | 19

Reference: PubChem BioAssay AID1210 (NMMLSC, 2008)
